Bioassay records: PubChem BioAssay, National Center for Advancing Translational Sciences (NCATS)
D1 agonist: Allosteric Agonists of the Human D1 Dopamine Receptor: qHTS | HEK293 T-REx D1 cells, calcium flux, agonist mode | AID 504660, 2011 | activation, % at 2 µM | 1% of 360,000 active; also: 0% is about no effect
Target sequence (P21728 whole entry, looked up): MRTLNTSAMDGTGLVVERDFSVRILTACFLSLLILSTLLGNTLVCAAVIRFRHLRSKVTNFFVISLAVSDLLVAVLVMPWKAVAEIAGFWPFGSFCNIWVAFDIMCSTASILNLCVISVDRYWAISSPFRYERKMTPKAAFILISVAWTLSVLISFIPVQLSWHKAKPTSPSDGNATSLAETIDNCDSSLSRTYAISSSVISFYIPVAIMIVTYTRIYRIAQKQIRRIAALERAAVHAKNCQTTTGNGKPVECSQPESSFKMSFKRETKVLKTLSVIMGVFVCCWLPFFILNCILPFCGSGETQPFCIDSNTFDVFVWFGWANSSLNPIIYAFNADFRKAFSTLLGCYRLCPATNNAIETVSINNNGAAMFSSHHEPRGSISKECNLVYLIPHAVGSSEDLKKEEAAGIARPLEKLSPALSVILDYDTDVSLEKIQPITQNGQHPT
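Inducible HEK293 T-REx D1 cells, force-coupled to calcium signalling, were plated at 4000 cells/well with tetracycline and held overnight at 30 C. After no-wash calcium dye loading, compound-evoked calcium rise over 180 s flagged agonists.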
D1 PAM: Potentiators of Human D1 Dopamine Receptor: qHTS. D(1A) dopamine receptor (Homo sapiens), P21728. potentiation, % at 10 µM. 0.036% of 360,000 active. HEK293 TREx D1 cells, calcium flux, dopamine EC20 potentiation; in the data active = potentiation above about 30%; also: 0% is about no effect
TRHR agonist: qHTS for Small Molecule Agonists and Allosteric Enhancers of Human TRH Receptor: Primary Screen for Agonists; Thyrotropin-releasing hormone receptor (Homo sapiens), P34981; TRHR cells, calcium flux fluo-8, FDSS agonist mode; activation, % at 2 µM; 0.18% of 360,000 active; AID 493084, 2011; also: 0% is about no effect
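Agonist-mode FDSS calcium read (Ex 480/Em 530, 1 s cycles) in 1536-well TRHR cells with fluo-8 dye, after 10-cycle baseline and 23 nL compound addition; TRH at EC20 (10 nM final) added afterwards for the enhancer phase.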
TRHR enhancer: qHTS for Small Molecule Agonists and Allosteric Enhancers of Human TRH Receptor: Primary Screen for Enhancers; TRHR cells, fluo-8 calcium fluorescence, EC20 TRH enhancement; enhancement, % at 2 µM; 0.66% of 360,000 active; in the data active = enhancement above about 30%; also: 0% is about no effect
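TRHR-expressing cells loaded with fluo-8 calcium dye were read kinetically (ex 480/em 530) during compound addition, then stimulated with an EC20 of TRH (10 nM final). Enhancement of the Gq-mediated intracellular calcium response was scored.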
D1 antag: Antagonist of Human D 1 Dopamine Receptor: qHTS. D(1A) dopamine receptor (Homo sapiens), P21728. HEK293 TREx D1 cells, calcium flux, dopamine EC80; hits give low values. activity change, negative = inhibition, % at 10 µM. 3.2% of 360,000 active; in the data active = activity change below about -30%; also: % is scaled to controls: 0 for no effect and ±100 for the full control effect
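After overnight tetracycline induction at 30 C, force-coupled D1 HEK293 cells took up a no-wash calcium dye at room temperature. Compounds were added and monitored 180 s, and the response to EC80 dopamine was then recorded.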
* hit, by the source's call; · = no result shown; ! = not active in a repeat. Rows were chosen to be rich in hits. Some 4.6% of all compounds tested hit in one or more screens of this group. Rule as the data show it, unless noted: active = activation above about 30%; inactive = the rest.

SMILES | D1 agonist | D1 PAM | TRHR agonist | TRHR enhancer | D1 antag
CSc1ncccc1C(=O)OCC(=O)c1cc(C)n(CC2CCCO2)c1C (stereo unspecified) | 5 | -10 | 0 | -5 | -34*
Cc1ccc(S(=O)(=O)c2nnn3c2nc(N2CCOCC2)c2ccccc23)c(C)c1 | 1 | 1 | 0 | 5 | -5
Cc1cc(C)cc(C(=O)NC(=S)Nc2ccc(-c3cc4ccccc4oc3=O)cc2)c1 | 0 | -10 | 0 | 1 | -57*
CC(C)CNS(=O)(=O)c1ccc(OCC(=O)NCC2CCCO2)c(Cl)c1 (stereo unspecified) | 2 | -2 | 0 | -1 | -36*
Cc1cccc2cc(CN(Cc3ccco3)S(=O)(=O)c3ccc4c(c3)OCCO4)c(=O)[nH]c12 | 3 | 2 | 0 | -3 | -51*
CCOC(=O)CSC1=NC(=O)/C(=C\c2ccc(Cl)cc2)S1 | 100* | -3 | 0 | 1 | 0
O=[N+]([O-])c1cc(S(=O)(=O)N2CCOCC2)ccc1N1CCCC1 | 1 | 6 | -1 | 8 | -31*
Cc1ccc(CC(=O)Nc2nccs2)cc1C | 5 | -4 | -1 | 32* | -2
C/C(Cn1cnc([N+](=O)[O-])n1)=N/NC(=O)COc1c(Cl)cc(Cl)cc1Cl | 0 | -9 | 0 | 0 | -30*
CCOc1ccc(NC(=O)c2ccc(NC(=O)N3CCSc4ncccc43)cc2)cc1 | -1 | -1 | 0 | -1 | -26
CC1CN(C2CCN(C(=O)c3ccccc3)CC2)CC(C)O1 (stereo unspecified) | 1 | -1 | 0 | 17 | -31*
COc1ccc(S(=O)(=O)Nc2ncccn2)cc1 | 1 | 2 | 0 | 8 | -44*
Cc1cccc(N2CCN(C(=O)CCS(=O)(=O)c3ccc4c(c3)CC(=O)N4C)CC2C)c1 (stereo unspecified) | 1 | -5 | 0 | 0 | -1
COc1ccccc1OCC(=O)Nc1ccc(S(=O)(=O)N2CCOCC2)cc1 | 0 | -1 | 0 | -3 | -1
CCc1ccc(NC(=O)C2CCCN(S(=O)(=O)c3ccc4c(c3)CCCN4C(C)=O)C2)cc1 (stereo unspecified) | 3 | -10 | 0 | 15 | -32*!
COc1ccc(CNC(=O)c2nn(-c3ccccc3C)nc2CO)cc1 | -1 | -2 | -1 | -3 | -1
O=C1c2ccccc2C(O)(Cc2ccccc2)N1CCCN1CCOCC1 (stereo unspecified) | 2 | -2 | -1 | -7 | -77*
Cn1c(C(=O)N2CCCC(C(=O)NCc3cccs3)C2)cc2sccc21 (stereo unspecified) | 3 | 2 | -1 | -11 | 4
COc1cc(OC)c(NC(=O)CSc2cc(=O)n(C)c3ccc(Cl)cc23)cc1Cl | 0 | 5 | 0 | 40* | 5
CCOc1ccc(Oc2nc(NCC(C)C)nc(NC(C)(C)C)n2)nn1 | 2 | 0 | 2 | -2 | 3
COc1cccc(C2=CC(c3cc(OC)ccc3OC)n3nnnc3N2)c1 (stereo unspecified) | 2 | -4 | -1 | 2 | -42*
Cc1cccc(N2CCN(C(=O)NC3CCCCC3)CC2)c1C | 33* | 0 | 5 | 6 | -41*
O=S(=O)(c1ccc2c(c1)OCCO2)N1CCN(S(=O)(=O)c2cccc3cccnc23)CC1 | 2 | -3 | 2 | 1 | -7
CCN(Cc1ccccc1)C(=O)c1cnn(-c2ccc(F)cc2)c1-n1cccc1 | 5 | -2 | -1 | -5 | 3
Clc1ccc(OCCN2CCCCC2)c(Cl)c1 | 2 | 0 | 0 | -2 | 5
SMILES | D1 agonist | D1 PAM | TRHR agonist | TRHR enhancer | D1 antag
CCOC(=O)c1ccccc1OC(=O)CS(=O)c1ccccc1[N+](=O)[O-] (stereo unspecified) | 0 | -1 | -1 | -1 | -32*
O=C1C(Cl)=C(Nc2ccc(O)cc2)C(=O)c2ccccc21 | 11 | -4 | 1 | -13 | -68*
COC(=O)c1c(-c2cccs2)csc1NC(=O)c1ccc(C)cc1 | 1 | 1 | 1 | 29 | 11
O=S(=O)(Nc1cc(Br)cc2cccnc12)c1ccccc1 | 3 | 2 | 1 | 2 | 0
Cc1ccc(CNC(=O)c2nc(SCc3ccc(C)cc3)ncc2Cl)cc1 | 13 | 6 | 5 | -3 | -2
Cc1cc(C)cc(NC(=O)CN2C(=O)c3ccccc3Sc3ccc(C(=O)N4CCCC4)cc32)c1 | 3 | 1 | 0 | 33* | 11
Cc1nc(-c2ccc(F)cc2)sc1CCNC(=O)c1ccccc1C(F)(F)F | 5 | -4 | 0 | -4 | -16
O=C(NCc1ccc(F)cc1)C1CCN(S(=O)(=O)c2ccc(Br)s2)CC1 | 0 | -6 | 0 | -5 | -30*
CC(=O)c1ccccc1OCCOCCOCCOc1ccccc1C(C)=O | 1 | 1 | 0 | -6 | 31
O=C(COC(=O)c1ccc([N+](=O)[O-])s1)Nc1ccc(F)cc1 | 4 | -3 | -1 | -6 | -38*
Cc1cc(Cl)ccc1NC(=S)NCCc1ccc(Cl)cc1 | 14 | 0 | 1 | -4 | -25
CCc1ccc(-c2cn3c(n2)sc2cc(C(=O)NCCc4ccc(OC)cc4OC)ccc23)cc1 | 0 | 0 | 0 | 0 | 0
Cc1ccccc1CNC(=O)C(=O)NCC(c1cccs1)S(=O)(=O)c1ccc(Cl)cc1 (stereo unspecified) | 7 | 1 | 0 | -3 | ·
CCCNC(=O)c1ccc2c(c1)N=C(C)c1c(C)ccc(C)c1S2 | 3 | 0 | 2 | 3 | 13
COc1ccc(-n2c(-c3ccccc3F)nc3c(cnn3-c3ccc(C)cc3)c2=O)cc1 | 6 | -1 | 1 | 8 | -31*
Cc1cc(=O)n2cc(-c3ccccc3)nc2[nH]1 | 1 | -5 | 0 | 2 | -11
Cc1nc(-n2[nH]c3c(c2=O)CCCC3)[nH]c(=O)c1Cc1ccccc1 | 61* | 1 | 0 | 4 | -3
Cc1cc(C)c2c(CC(=O)Nc3c(C(=O)Nc4ccc(Cl)cc4)oc4ccccc34)coc2c1 | 2 | 0 | 1 | 2 | -2
O=C(O)c1c(Cl)c(Cl)c(Cl)c(Cl)c1C(=O)N1CCCCCC1 | 2 | -4 | 1 | 2 | 3
COc1ccc(N2CCN(C(=O)CCS(=O)(=O)c3ccc(OC)cc3)CC2)cc1 | 0 | -5 | 0 | 0 | -28
